Experimental data published in the supplement of paper PMC11482750.
± gives the standard deviation of the averaged measurements.

Compound: CCCCN=C=S [butyl isothiocyanate]
Experiment: control-subtracted net OSN firing rate; higher = stronger neuronal activation
Details: odorant dilution (vol/vol): 1/100
Protocol: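 Single sensillum recordings from olfactory sensory neurons. The neurons sit in the maxillary palp or antennal sensilla of D. melanogaster (wild type, mutants, or at1 empty-neuron lines expressing Or42a homologs or the A181D S307P mutant) and of four Scaptomyza species. Each odorant was given as a 1 s pulse from 20 µl loaded on filter paper at 1:100 vol/vol, diluted in mineral oil (γ-hexalactone in DMSO). Spikes were counted in a 0.5 s window starting 0.2 s after onset, background was subtracted, the count was doubled, and the mean solvent-control response was subtracted.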

| Target | control-subtracted net OSN firing rate |
| --- | --- |
| Canton-S (D. melanogaster) pb3a | 2.5 ± 6.6 spikes/s |
| S. pallida pb3a-like | -3 ± 7.5 spikes/s |
| S. hsui pb3a-like | 0 ± 6.8 spikes/s |
| S. pallida pb2a-like | 5 ± 7.6 spikes/s |
| S. montana pb2a-like | 2 ± 4.6 spikes/s |
| S. pallida pb2b-like | 2.67 ± 9.3 spikes/s |
| Or67dGal4, UAS-Sfla Or42a3/+ at1 | 27.7 ± 5 spikes/s |
| Or67dGal4; UAS-SflaOr42a3 at1 | 74.8 ± 23 spikes/s |
| S. montana pb1b-like | -15 ± 6.8 spikes/s |
| S. hsui pb2a-like | -1 ± 6 spikes/s |
| Canton-S (D. melanogaster) pb1b | -2.22 ± 8 spikes/s |
| S. pallida pb1b-like | -4.33 ± 11 spikes/s |
| Or67dGal4, UAS-Sfla A181D S307P/+ at1 | 29 ± 10 spikes/s |
| S. montana pb1a-like | 92.3 ± 11 spikes/s |
| Canton-S (D. melanogaster) pb3b | 2 ± 11 spikes/s |
| S. pallida pb3b-like | -1.67 ± 20 spikes/s |
| S. hsui pb1b-like | -1 ± 5.2 spikes/s |
| Canton-S (D. melanogaster) pb2b | -1.71 ± 8.6 spikes/s |
| Or67dGal4, UAS-Sfla Or42a3 at1 | 46 ± 28 spikes/s |
| Or67dGal4, UAS-Sfla Or42a4 at1 | 96.7 ± 25 spikes/s |

| Target | control-subtracted net OSN firing rate |
| --- | --- |
| Canton-S (D. melanogaster) pb2a | 3.43 ± 2.8 spikes/s |
| S. pallida pb1a-like | 11.7 ± 10 spikes/s |
| Or67dGal4; UAS-SflaOr42a4 at1 | 120 ± 36 spikes/s |
| S. hsui pb3b-like | 1 ± 2.8 spikes/s |
| Or67dGal4, UAS-Dmel Or42a at1 | 10.3 ± 7.7 spikes/s |
| S. flava pb2b-like | -1.33 ± 10 spikes/s |
| S. flava pb1b-like | -17.7 ± 20 spikes/s |
| Or67dGal4; UAS-A181D S301P at1 | 68.6 ± 33 spikes/s |
| S. flava pb3a-like | 5.67 ± 8.2 spikes/s |
| S. montana pb3a-like | 0.667 ± 10 spikes/s |
| S. hsui pb2b-like | 3.67 ± 6.9 spikes/s |
| Canton-S (D. melanogaster) pb1a | 8 ± 8.9 spikes/s |
| S. montana pb2b-like | -0.333 ± 6 spikes/s |
| S. flava pb3b-like | 1.67 ± 15 spikes/s |
| S. flava pb2a-like | -3 ± 8.9 spikes/s |
| Or67dGal4, UAS-Spal Or42a at1 | 18.2 ± 16 spikes/s |
| S. flava pb1a-like | 90.7 ± 22 spikes/s |
| Or67dGal4, UAS-Sfla Or42a4/+ at1 | 22.6 ± 4.1 spikes/s |
| Or67dGal4, UAS-Sfla Or42a2 at1 | 2.86 ± 5 spikes/s |
| S. hsui pb1a-like | 7.67 ± 5.8 spikes/s |
